In PubChem BioAssay:
Active and inactive are the calls of the source.

How the values were obtained:
[1] = test system: PRMT1 (protein arginine N-methyltransferase 1); assay: small molecules binding arginine methyltransferase PRMT1 – biochemical, small-molecule microarray, 635 nm fluorescence, primary screen (AID 1088); details: higher = more signal;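 note: binding of Prmt1 protein to compounds spotted on small-molecule microarray slides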
[2] = growth effects on S. cerevisiae YJM789 – YJM789 clinical isolate, OD600, 24 h, basal, primary screen (AID 1089); details: higher = more signal, called active from +8 up or from −8 down;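 note: growth of clinical yeast isolate S. cerevisiae YJM 789 seeded 1000 cells per well; test concentration not given here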
[3] = S. pombe growth modifiers, basal conditions – strain 972, OD600, 24 h, no modulator, primary screen (AID 1090);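 note: basal condition with compound alone and no growth modifier present; test concentration not given here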; details: S. pombe 972 growth, higher = more signal, called active from +8 up or from −8 down
[4] = budding yeast growth modifiers under rapamycin – strain BY4716, OD600, 96 h, primary screen (AID 1091); note: test concentration not given here; details: S. cerevisiae BY4716 + rapamycin, higher = more signal, called active from +8 up or from −8 down
[5] = biological target: Torsin-1A-interacting protein 2 (Homo sapiens) (UniProt Q8NFQ8); assay: small molecules binding lysate-expressed LULL1 – cell lysate, human LULL1 lysate, 635/667 nm fluorescence, primary screen (AID 1092); details: small-molecule microarray, hLULL1 lysate binding, 635 nm fluorescence; higher = more signal;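 note: probe is lysate of COS7 cells overexpressing human LULL1; score merges per-feature 667 nm fluorescence with signal-to-noise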
[6] = optical density change of DRC41 E. coli – strain DRC41, OD650, 24 h, E. coli filamentation project, primary screen (AID 1093);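 note: MC1000 strain lacking acrAB efflux and sulA so SOS filamentation is blocked; test concentration not given here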; details: E. coli DRC41 growth, higher = more signal, called active from +8 up or from −8 down
[7] = probe aLefty2 binding to arrayed compounds – biochemical, biotinylated probe, 635/667 nm fluorescence, primary screen (AID 1094); details: small-molecule microarray, higher = more signal;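 note: score merges spot fluorescence near 667 nm with spot signal-to-noise ratio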
[8] = test system: Noggin (protein binding on small-molecule microarray); assay: small molecules binding Noggin protein – biochemical, 635/667 nm fluorescence, primary screen (AID 1095); details: 635 nm fluorescence, higher = more signal;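 note: score merges 667 nm feature fluorescence with signal to noise over triplicate slides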
[9] = biological target: Neurogenic locus notch homolog protein 3 (Homo sapiens) (UniProt Q9UM47); assay: small molecules binding NOTCH3 protein – biochemical, 635/667 nm fluorescence, primary screen (AID 1096); details: small-molecule microarray, 635 nm fluorescence, higher = more signal
[10] = probe aEGFR binding to arrayed compounds – biochemical, biotinylated probe, 635/667 nm fluorescence, primary screen (AID 1097); details: small-molecule microarray, higher = more signal;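 note: probe is a biotinylated anti-EGFR antibody binding compounds printed on slides; score combines fluorescence near 667 nm and signal to noise of each spot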
[11] = test system: Plasmodium falciparum Sir2 (PF13_0152, Sir2A); assay: Plasmodium falciparum Sir2A binding compounds – biochemical, small-molecule microarray, 635 nm fluorescence, primary screen (AID 1098); details: fluorescence 635 nm, higher = more signal;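 note: score merges spot fluorescence intensity with its signal-to-noise ratio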
[12] = probe aDKK1 binding to arrayed compounds – biochemical, biotinylated probe, 635/667 nm fluorescence, primary screen (AID 1099); details: small-molecule microarray, higher = more signal;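 note: score merges 667nm spot fluorescence with signal to noise across triplicate slides; reference of the scale not given here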
[13] = probe aCHRDL2 binding to arrayed compounds – biochemical, biotinylated probe, 635/667 nm fluorescence, primary screen (AID 1100); details: small-molecule microarray, higher = more signal
[14] = change in splice reporter luminescence, either direction, cell-based, HEK293, spliceosome inhibition project, primary screen (AID 1101); details: HEK293 splicing luciferase reporter, 24 h, higher = more signal, called active from +8 up or from −8 down;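 note: HEK293 cells carrying a splicing-competent luciferase reporter gene; test concentration not given here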
[15] = biological target: Fibroblast growth factor 10 (Homo sapiens) (UniProt O15520); assay: compounds binding fibroblast growth factor 10 – biochemical, small-molecule microarray, 635 nm fluorescence, primary screen (AID 1102); details: FGF10 binding, fluorescence 635 nm, higher = more signal
[16] = test system: glycogen synthase kinase-3 (GSK3A per assay name; protocol says GSK3B); assay: compounds binding glycogen synthase kinase-3 – biochemical, small-molecule microarray, 635 nm fluorescence, GSK3A, primary screen (AID 1103); details: fluorescence 635 nm, higher = more signal; note: the record names both GSK3A and GSK3B
[17] = biological target: Epidermal growth factor receptor (Homo sapiens) (UniProt P00533); assay: compounds binding epidermal growth factor receptor – biochemical, small-molecule microarray, 635 nm fluorescence, primary screen (AID 1104); details: EGFR binding, higher = more signal;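 note: score merges 667 nm emission intensity with spot signal to noise over triplicate slides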
[18] = biological target: Follistatin-related protein 3 (Homo sapiens) (UniProt O95633); assay: compounds binding follistatin-related protein 3 – biochemical, small-molecule microarray, 635 nm fluorescence, primary screen (AID 1105); details: FSTL3 binding, higher = more signal;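 note: score merges emission near 667 nm and signal to noise per printed spot across three slides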
[19] = biological target: Dickkopf-related protein 1 (Homo sapiens) (UniProt O94907); assay: small molecules binding DKK1 protein – biochemical, small-molecule microarray, 635 nm fluorescence scan, primary screen (AID 1106); details: higher = more signal;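 note: score merges emission near 667 nm with signal to noise over three replicate slides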
[20] = test system: Inhibin beta A chain (activin A); assay: small molecules binding activin A – biochemical, small-molecule microarray, 635 nm fluorescence scan, primary screen (AID 1107); details: INHBA, higher = more signal;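 note: mouse activin A protein probed at 4.33 µg/mL on printed slides; score merges bound-protein fluorescence near 667 nm with spot signal-to-noise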

Fibroblast growth factor 10 (Homo sapiens), sequence (O15520 whole entry, looked up): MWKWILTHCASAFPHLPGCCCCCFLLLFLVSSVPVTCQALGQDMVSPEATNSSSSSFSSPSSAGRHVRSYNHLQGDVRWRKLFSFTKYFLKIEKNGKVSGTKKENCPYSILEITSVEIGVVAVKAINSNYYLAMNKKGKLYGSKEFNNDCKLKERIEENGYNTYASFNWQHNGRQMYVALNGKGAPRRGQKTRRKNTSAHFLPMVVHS
Follistatin-related protein 3 (Homo sapiens), sequence (O95633 whole entry, looked up): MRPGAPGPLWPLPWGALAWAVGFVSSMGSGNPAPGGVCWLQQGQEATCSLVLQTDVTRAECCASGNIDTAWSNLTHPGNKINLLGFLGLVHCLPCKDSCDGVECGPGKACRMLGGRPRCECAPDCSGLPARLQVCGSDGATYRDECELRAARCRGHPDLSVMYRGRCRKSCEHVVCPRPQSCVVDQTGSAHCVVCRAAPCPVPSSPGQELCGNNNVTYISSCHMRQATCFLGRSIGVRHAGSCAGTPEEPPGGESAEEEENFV
Epidermal growth factor receptor (Homo sapiens), sequence (P00533 whole entry, looked up): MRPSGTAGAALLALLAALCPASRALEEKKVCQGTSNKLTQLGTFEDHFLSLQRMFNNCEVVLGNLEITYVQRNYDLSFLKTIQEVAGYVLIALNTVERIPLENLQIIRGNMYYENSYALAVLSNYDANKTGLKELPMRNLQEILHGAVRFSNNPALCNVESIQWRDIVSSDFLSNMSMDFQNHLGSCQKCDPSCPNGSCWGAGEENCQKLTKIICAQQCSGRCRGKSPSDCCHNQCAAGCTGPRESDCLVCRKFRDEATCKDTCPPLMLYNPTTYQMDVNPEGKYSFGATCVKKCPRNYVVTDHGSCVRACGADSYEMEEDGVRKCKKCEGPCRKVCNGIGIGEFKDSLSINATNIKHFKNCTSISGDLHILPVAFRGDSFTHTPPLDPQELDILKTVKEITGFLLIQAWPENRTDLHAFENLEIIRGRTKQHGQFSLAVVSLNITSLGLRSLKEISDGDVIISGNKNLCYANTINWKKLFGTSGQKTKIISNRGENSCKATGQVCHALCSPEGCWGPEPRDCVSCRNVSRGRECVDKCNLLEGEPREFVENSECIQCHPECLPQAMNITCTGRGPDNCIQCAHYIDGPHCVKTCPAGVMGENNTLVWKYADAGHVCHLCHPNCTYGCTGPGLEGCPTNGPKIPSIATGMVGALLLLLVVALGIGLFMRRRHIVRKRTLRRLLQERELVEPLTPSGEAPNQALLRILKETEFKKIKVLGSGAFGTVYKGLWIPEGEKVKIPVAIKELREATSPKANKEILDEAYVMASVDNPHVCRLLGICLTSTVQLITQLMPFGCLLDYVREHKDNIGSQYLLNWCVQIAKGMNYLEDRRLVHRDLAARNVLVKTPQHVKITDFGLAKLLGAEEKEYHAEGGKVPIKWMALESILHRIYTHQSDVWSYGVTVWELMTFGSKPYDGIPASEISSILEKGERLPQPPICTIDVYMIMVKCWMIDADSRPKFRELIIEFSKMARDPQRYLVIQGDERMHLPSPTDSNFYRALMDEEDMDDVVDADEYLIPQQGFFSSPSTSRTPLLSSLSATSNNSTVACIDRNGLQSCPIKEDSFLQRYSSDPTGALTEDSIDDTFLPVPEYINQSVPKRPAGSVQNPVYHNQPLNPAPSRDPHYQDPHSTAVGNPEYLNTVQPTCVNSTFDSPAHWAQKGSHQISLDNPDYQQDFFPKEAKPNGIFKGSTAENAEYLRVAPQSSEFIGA
Dickkopf-related protein 1 (Homo sapiens), sequence (O94907 whole entry, looked up): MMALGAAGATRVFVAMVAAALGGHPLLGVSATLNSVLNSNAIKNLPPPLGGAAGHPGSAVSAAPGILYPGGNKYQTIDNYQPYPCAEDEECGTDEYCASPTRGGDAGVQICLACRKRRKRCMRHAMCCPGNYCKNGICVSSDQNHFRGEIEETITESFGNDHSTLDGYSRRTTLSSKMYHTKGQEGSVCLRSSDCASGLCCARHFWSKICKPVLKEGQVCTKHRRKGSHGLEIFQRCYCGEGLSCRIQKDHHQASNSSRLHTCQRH
Neurogenic locus notch homolog protein 3 (Homo sapiens), sequence (Q9UM47 whole entry, looked up): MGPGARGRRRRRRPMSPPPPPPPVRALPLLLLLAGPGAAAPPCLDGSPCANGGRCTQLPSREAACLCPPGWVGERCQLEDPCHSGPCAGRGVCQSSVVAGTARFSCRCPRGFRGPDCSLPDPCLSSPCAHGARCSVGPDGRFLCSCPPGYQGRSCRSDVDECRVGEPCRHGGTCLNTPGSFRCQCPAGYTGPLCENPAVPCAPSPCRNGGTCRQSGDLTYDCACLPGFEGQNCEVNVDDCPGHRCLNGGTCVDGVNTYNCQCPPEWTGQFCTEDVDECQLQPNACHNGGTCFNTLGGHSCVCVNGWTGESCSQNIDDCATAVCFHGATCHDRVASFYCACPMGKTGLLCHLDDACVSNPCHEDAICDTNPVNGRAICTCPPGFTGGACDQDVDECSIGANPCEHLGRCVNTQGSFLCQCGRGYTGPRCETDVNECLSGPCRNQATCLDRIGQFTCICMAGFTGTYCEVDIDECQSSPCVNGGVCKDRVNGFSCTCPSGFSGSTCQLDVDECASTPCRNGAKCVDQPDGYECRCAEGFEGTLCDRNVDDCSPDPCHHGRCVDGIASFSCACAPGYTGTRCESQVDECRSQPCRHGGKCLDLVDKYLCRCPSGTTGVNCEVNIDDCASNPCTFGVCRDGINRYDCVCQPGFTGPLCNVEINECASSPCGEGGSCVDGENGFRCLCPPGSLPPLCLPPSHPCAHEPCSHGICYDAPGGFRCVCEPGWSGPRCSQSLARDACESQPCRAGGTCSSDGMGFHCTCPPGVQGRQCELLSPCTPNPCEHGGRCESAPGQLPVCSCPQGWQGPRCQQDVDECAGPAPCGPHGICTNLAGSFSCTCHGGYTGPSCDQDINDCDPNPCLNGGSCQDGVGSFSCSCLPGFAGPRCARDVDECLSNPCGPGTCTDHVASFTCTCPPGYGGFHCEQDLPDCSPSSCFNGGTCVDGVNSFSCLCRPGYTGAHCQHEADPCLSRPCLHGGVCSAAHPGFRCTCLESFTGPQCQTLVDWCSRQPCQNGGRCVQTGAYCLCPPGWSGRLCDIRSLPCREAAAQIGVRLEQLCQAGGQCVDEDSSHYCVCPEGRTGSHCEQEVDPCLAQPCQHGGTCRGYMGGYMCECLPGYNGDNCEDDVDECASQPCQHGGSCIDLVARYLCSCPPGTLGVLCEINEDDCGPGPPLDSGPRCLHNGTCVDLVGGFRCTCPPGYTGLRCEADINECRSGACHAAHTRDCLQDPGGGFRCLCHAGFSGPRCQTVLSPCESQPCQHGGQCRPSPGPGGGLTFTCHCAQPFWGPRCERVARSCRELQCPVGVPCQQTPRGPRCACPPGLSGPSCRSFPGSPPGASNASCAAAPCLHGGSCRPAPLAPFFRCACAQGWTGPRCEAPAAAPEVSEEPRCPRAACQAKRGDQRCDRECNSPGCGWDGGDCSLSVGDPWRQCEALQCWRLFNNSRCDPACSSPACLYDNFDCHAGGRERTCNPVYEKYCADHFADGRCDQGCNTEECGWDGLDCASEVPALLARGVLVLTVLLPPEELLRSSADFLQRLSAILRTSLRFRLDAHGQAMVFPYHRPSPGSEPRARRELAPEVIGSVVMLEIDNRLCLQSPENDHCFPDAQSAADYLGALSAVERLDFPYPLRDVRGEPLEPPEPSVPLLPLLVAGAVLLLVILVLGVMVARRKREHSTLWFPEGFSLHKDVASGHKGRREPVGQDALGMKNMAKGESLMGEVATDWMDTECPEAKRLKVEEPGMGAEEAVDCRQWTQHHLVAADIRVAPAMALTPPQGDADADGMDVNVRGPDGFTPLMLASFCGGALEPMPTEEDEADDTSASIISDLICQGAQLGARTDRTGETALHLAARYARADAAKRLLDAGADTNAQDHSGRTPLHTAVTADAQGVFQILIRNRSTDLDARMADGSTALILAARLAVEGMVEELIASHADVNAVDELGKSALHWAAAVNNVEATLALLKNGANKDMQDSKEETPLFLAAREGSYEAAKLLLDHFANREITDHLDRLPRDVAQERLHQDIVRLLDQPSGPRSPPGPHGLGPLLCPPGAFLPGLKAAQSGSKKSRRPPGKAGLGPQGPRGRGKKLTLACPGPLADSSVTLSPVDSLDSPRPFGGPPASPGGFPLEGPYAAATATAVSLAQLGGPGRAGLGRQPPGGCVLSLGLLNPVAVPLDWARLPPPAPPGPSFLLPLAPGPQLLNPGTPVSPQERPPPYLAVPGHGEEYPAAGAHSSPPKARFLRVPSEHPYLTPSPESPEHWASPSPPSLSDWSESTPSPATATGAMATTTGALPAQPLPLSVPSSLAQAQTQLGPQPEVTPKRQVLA
Torsin-1A-interacting protein 2 (Homo sapiens), sequence (Q8NFQ8 whole entry, looked up): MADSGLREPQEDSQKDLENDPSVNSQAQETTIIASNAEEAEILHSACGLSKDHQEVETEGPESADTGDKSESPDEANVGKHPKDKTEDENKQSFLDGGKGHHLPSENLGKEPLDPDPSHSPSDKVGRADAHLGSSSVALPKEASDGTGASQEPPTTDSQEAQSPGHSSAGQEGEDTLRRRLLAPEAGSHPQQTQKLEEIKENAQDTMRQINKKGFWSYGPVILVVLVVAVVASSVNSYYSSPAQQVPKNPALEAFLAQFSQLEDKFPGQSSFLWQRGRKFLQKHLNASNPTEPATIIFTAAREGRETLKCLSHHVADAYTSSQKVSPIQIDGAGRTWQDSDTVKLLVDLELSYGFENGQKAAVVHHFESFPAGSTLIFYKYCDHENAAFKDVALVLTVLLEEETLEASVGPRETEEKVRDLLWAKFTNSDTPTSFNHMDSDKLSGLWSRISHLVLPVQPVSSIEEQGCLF

Row | Compound | composite z-score [1] | z-score [2] | z-score [3] | z-score [4] | composite z-score [5] | z-score [6] | composite z-score [7] | composite z-score [8] | composite z-score [9] | composite z-score [10] | composite z-score [11] | composite z-score [12] | composite z-score [13] | z-score [14] | composite z-score [15] | composite z-score [16] | composite z-score [17] | composite z-score [18] | composite z-score [19] | composite z-score [20]
1 | C=C(CCCC)C(=O)CC[C@H](OC(=O)c1cccnc1)c1ccc(OCCO)cc1 | 0.417 | 0.0275 (inactive) | -3.48 (inactive) | 0.364 (inactive) | 0.434 | 0.02 (inactive) | -0.0547 | 0.134 | -0.364 | 0.0089 | 0.142 | -0.117 | 0.27 | 0.98 (inactive) | -0.0659 | -0.0084 | -0.317 | -0.173 | 0.183 | 0.877
2 | OCC1C=C(/C=C/c2ccccc2)CN1Cc1ccccc1Br (stereo not given) | 0.94 | -0.486 (inactive) | -11.3 (active) | -1.4 (inactive) | 1.44 | 1.58 (inactive) | 0.0265 | 0.876 | 0.854 | 0.0339 | 1.1 | 0.296 | -0.241 | 0.103 (inactive) | 1.18 | 0.86 | 0.357 | 1.37 | 1.12 | 0.692
3 | CN(C)CCCCCCNC(=O)[C@@H]1C[C@@H]2C(=O)N[C@@H](CCCC[N+](C)(C)C)C(=O)N2[C@@H]1c1ccc(O)cc1 | 0.821 | -0.581 (inactive) | -0.689 (inactive) | -0.414 (inactive) | 0.219 | -0.227 (inactive) | -0.0907 | 0.576 | 0.0475 | -0.221 | 0.626 | -0.0429 | -0.397 | -0.0575 (inactive) | 0.421 | 0.467 | -0.144 | 0.0663 | 1.61 | -0.181
4 | COCCOC(=O)N1C(=O)[C@@]2(c3ccccc31)[C@H](c1ccc(OCCO)cc1)N1[C@H](c3ccccc3)[C@H](c3ccccc3)OC(=O)[C@H]1[C@@H]2C(=O)N1CCc2cc(OC)c(OC)cc2C1 | 1.53 | 1.93 (inactive) | 0.856 (inactive) | 4.71 (inactive) | 3.09 | 0.0474 (inactive) | 0.284 | 1.12 | 1.14 | 0.246 | 1.53 | 0.305 | 0.232 | -1.02 (inactive) | 1.29 | 1.3 | 0.738 | 1.42 | 0.476 | 0.355
5 | CCCCN1CC=CC23O[C@@H]4/C=C\CCCOC(=O)C4[C@H]2C(=O)N(CCCO)[C@@H]3C1=O (stereo not given in full) | 1.27 | -1.15 (inactive) | -1.04 (inactive) | -0.513 (inactive) | 2.86 | 0.0383 (inactive) | -0.212 | -0.991 | -0.1 | -0.324 | 0.992 | -0.222 | 0.421 | 0.187 (inactive) | -1.11 | -0.224 | -0.992 | -0.946 | -0.984 | -0.27
6 | CCOC(=O)C1=CC[C@H]2C(=O)N(c3ccccc3)C(=O)[C@@H]12 | 1.48 | 0.296 (inactive) | -0.0087 (inactive) | -0.487 (inactive) | 3.4 | -0.981 (inactive) | 0.157 | 0.436 | 1.07 | 0.08 | 1.67 | 0.143 | 0.0364 | 0.406 (inactive) | 1.19 | 0.571 | 0.55 | 1.01 | 0.56 | 0.304
7 | COc1ccc(CCNC(=O)[C@@]2(c3ccc([N+](=O)[O-])cc3)CC(=O)N(CC34CC5CC(CC(C5)C3)C4)[C@@H]2c2ccc(CO)cc2I)cc1 | 1.54 | 0.484 (inactive) | 0.369 (inactive) | 6.17 (inactive) | 2.83 | 0.376 (inactive) | -0.387 | 1.52 | 1.1 | -0.151 | 1.01 | -0.153 | -0.263 | -0.287 (inactive) | 1.15 | 1.04 | 0.233 | 0.861 | 0.424 | -0.444
8 | O=C(O)C1N=C(c2ccc(OCCCO)cc2)N(c2ccccc2)O1 (stereo not given) | 1.49 | -0.371 (inactive) | 0.651 (inactive) | -0.377 (inactive) | 2.03 | 0.281 (inactive) | 0.0399 | 0.306 | 0.12 | -0.0828 | 0.524 | 0.187 | 0.391 | -0.303 (inactive) | 1.22 | 0.472 | 0.327 | 0.285 | -0.0405 | 0.712
9 | COC(=O)[C@@]1(Cc2ccc(OC)cc2)[C@H]2c3cc(C(=O)N4CCCC4)n(CCSCCO)c3C[C@H]2CN1C(=O)c1ccccc1 | 0.416 | 0.786 (inactive) | 1.72 (inactive) | 1.25 (inactive) | 3.38 | -0.647 (inactive) | 0.172 | -0.492 | 0.671 | 0.157 | 0.45 | 0.852 | 1.21 | -0.657 (inactive) | 0.556 | 0.541 | 0.0009 | -0.17 | -0.984 | 0.435
10 | COC(=O)[C@@]1(Cc2ccccc2)[C@H]2c3cc(C(=O)N(C)C)n(Cc4ccc(OC)c(OC)c4)c3C[C@H]2CN1C(=O)c1ccccc1 | 0.42 | -0.257 (inactive) | 0.836 (inactive) | 0.534 (inactive) | 3.53 | -0.793 (inactive) | 0.728 | 0.0998 | 1.03 | 0.426 | 0.0313 | 0.905 | 0.94 | -4.08 (inactive) | 1.44 | 0.454 | 0.568 | 0.609 | -0.833 | 0.67
